According to paper PMC5540273 (PLoS ONE, 2017):

Experiments:
Settings in all cases: concentration: 1 μM, replicates: in singlicate; n = 1
ERK4 = system: T1, ERK4
T1 construct: gene MAPK4

ERK5 = system: T2, ERK5
T2 construct: gene MAPK7

ERK8 = system: T3, ERK8
T3 construct: gene MAPK15

ERN1 = system: ERN1
FAK = system: T4, FAK
T4 construct: gene PTK2

FER = system: FER
FES = system: FES
FGFR1 = system: FGFR1
FGFR2 = system: FGFR2
FGFR3 = system: FGFR3
FGFR4 = system: FGFR4
FGR = system: FGR
FLT1 = system: FLT1
FLT3-autoinhibited = system: FLT3-autoinhibited
FLT3 = system: FLT3
FLT4 = system: FLT4
FRK = system: FRK
FYN = system: FYN
GAK = system: GAK
GCN2(Kin.Dom.2,S808G) = system: T5, GCN2(Kin.Dom.2,S808G)
T5 construct: gene EIF2AK4
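Also: KINOMEscan kinase panel screen.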

Row | SMILES | %Inh (ERK4) | %Inh (ERK5) | %Inh (ERK8) | %Inh (ERN1) | %Inh (FAK) | %Inh (FER) | %Inh (FES) | %Inh (FGFR1) | %Inh (FGFR2) | %Inh (FGFR3) | %Inh (FGFR4) | %Inh (FGR) | %Inh (FLT1) | %Inh (FLT3-autoinhibited) | %Inh (FLT3) | %Inh (FLT4) | %Inh (FRK) | %Inh (FYN) | %Inh (GAK) | %Inh (GCN2(Kin.Dom.2,S808G))
1 | COC(=O)c1cccc(NC(=O)NCCNc2ccnc(Nc3ccc(F)cc3)n2)c1 [GSK1379883] | 4% | 0% | 0% | 21% | 0% | 19% | 7% | 0% | 43% | 15% | 0% | 9% | 28% | 0% | 0% | 17% | 1% | 0% | 0% | 6%
2 | CCc1nc(-c2cccc(N(C)S(=O)(=O)c3ccccc3)c2)c(-c2ccnc(Nc3ccc(N4CCN(C(C)=O)CC4)nc3)n2)s1 [GSK1645895] | 18% | 19% | 0% | 28% | 0% | 0% | 0% | 0% | 0% | 3% | 0% | 73% | 24% | 18% | 0% | 14% | 0% | 40% | 85% | 4%
3 | COC(=O)c1c(-c2ccccc2)c2cc(Cl)ccc2c(=O)n1Cc1ccc(S(C)(=O)=O)cc1 | 3% | 13% | 6% | 13% | 4% | 0% | 3% | 0% | 8% | 6% | 6% | 0% | 0% | 2% | 0% | 8% | 22% | 0% | 100% | 0%
4 | COc1cc2c(Nc3cccc(NC(=O)c4ccccc4)c3)ncnc2cc1OCCCN1CCOCC1 [GSK223810] | 0% | 0% | 0% | 23% | 0% | 0% | 0% | 18% | 11% | 22% | 3% | 0% | 61% | 0% | 6% | 28% | 17% | 24% | 16% | 0%
5 | CS(=O)(=O)CCNCc1ccc(-c2ccc3ncnc(Nc4ccc(OCc5ccccc5)c(Cl)c4)c3c2)o1.Cl [GW574783] | 0% | 0% | 15% | 0% | 11% | 14% | 0% | 0% | 0% | 12% | 0% | 9% | 26% | 0% | 11% | 0% | 0% | 14% | 0% | 16%
6 | COc1cc2ncnc(Nc3ccc(OCc4ccccc4Br)c(Cl)c3)c2cc1OC.Cl [GI261590] | 32% | 0% | 0% | 0% | 0% | 18% | 25% | 0% | 38% | 12% | 9% | 43% | 23% | 0% | 0% | 0% | 6% | 0% | 0% | 24%
7 | O=C(Nc1ccccc1F)NC1CCN(c2ccnc(Nc3ccc(F)cc3)n2)C1 (stereo not drawn) [GSK1379722] | 12% | 0% | 31% | 0% | 0% | 26% | 0% | 0% | 19% | 15% | 7% | 9% | 26% | 0% | 1% | 14% | 9% | 0% | 0% | 4%
8 | Cc1cc(N2CCC(NS(=O)(=O)c3ccc(F)cc3)CC2)nc(Nc2cccc(C#N)c2)n1.O=C(O)C(F)(F)F [GSK1653537] | 0% | 0% | 31% | 0% | 0% | 18% | 26% | 6% | 0% | 16% | 0% | 26% | 35% | 0% | 4% | 0% | 8% | 19% | 0% | 6%
9 | O=C(CCO)NCCn1ccc2ncnc(Nc3ccc(Oc4cccc(C(F)(F)F)c4)c(Cl)c3)c21 | 0% | 5% | 0% | 0% | 0% | 0% | 0% | 0% | 0% | 0% | 0% | 5% | 0% | 0% | 0% | 0% | 0% | 0% | 0% | 0%
10 | C[C@H]1CC[C@@H](C(=O)Nc2ccccc2)CN1c1cc(-c2ccc3c(N)n[nH]c3c2)nc(N)n1 [GSK2283293] | 29% | 0% | 0% | 0% | 0% | 3% | 9% | 0% | 5% | 0% | 0% | 27% | 13% | 0% | 0% | 4% | 5% | 0% | 0% | 0%
11 | CCn1c(-c2ccncc2)nc2cnccc21 [SB-735216] | 3% | 8% | 0% | 5% | 9% | 0% | 3% | 0% | 0% | 17% | 11% | 3% | 4% | 20% | 15% | 5% | 0% | 19% | 13% | 12%
12 | Cl.c1ccc(Cn2ccc3cc(Nc4ncnc5ccccc45)ccc32)cc1 [GW275568] | 46% | 7% | 0% | 0% | 0% | 17% | 15% | 0% | 0% | 28% | 8% | 21% | 24% | 11% | 0% | 8% | 0% | 25% | 25% | 0%
13 | CSc1ccc(NC2=C(c3ccccc3Cl)C(=O)NC2=O)cc1 [SB-342411] | 9% | 0% | 0% | 9% | 0% | 5% | 0% | 11% | 4% | 26% | 16% | 14% | 6% | 0% | 0% | 1% | 9% | 0% | 14% | 0%
14 | CS(=O)(=O)CCNCc1nc(-c2ccc3ncnc(Nc4ccc(OCc5cccc(F)c5)c(Cl)c4)c3c2)cs1.Cl [GW583340] | 45% | 5% | 0% | 10% | 0% | 3% | 0% | 0% | 0% | 0% | 0% | 11% | 10% | 0% | 0% | 0% | 0% | 35% | 19% | 0%
15 | Cc1ccc(NC(=O)c2cccc(C#N)c2)cc1-c1ccc(C(=O)Nc2ccncc2)cc1 [GSK1398463] | 25% | 96.8% | 38% | 15% | 0% | 3% | 17% | 10% | 17% | 33% | 25% | 47% | 33% | 21% | 0% | 12% | 92.9% | 22% | 14% | 0%
16 | CC(C)(C)c1ccc(-n2cnc3c(N)ncnc32)cc1 [SKF-97263] | 0% | 0% | 48% | 6% | 0% | 13% | 13% | 12% | 20% | 15% | 10% | 30% | 7% | 17% | 6% | 15% | 0% | 2% | 9% | 11%
17 | Oc1ccc2ncnc(Nc3ccc(OCc4ccccc4)cc3)c2c1 [GI262866] | 0% | 0% | 57% | 19% | 0% | 0% | 0% | 0% | 0% | 0% | 66% | 4% | 29% | 0% | 60% | 21% | 0% | 7% | 0% | 15%
18 | Nc1nc(-c2cccnc2)c(-c2ccnc3ccccc23)s1 [GW684083] | 12% | 0% | 0% | 0% | 0% | 24% | 0% | 4% | 20% | 21% | 0% | 24% | 29% | 0% | 16% | 0% | 5% | 12% | 77% | 24%
19 | Cn1ccc2ncnc(Oc3ccc(NC(=O)Nc4cccnc4)c(Cl)c3)c21 | 0% | 5% | 0% | 37% | 0% | 0% | 16% | 0% | 0% | 0% | 0% | 0% | 2% | 0% | 0% | 37% | 0% | 0% | 0% | 0%
20 | Nc1nc(-c2ccccn2)c(-c2ccnc3ccccc23)s1 [GW548057] | 31% | 4% | 0% | 14% | 0% | 8% | 0% | 0% | 0% | 16% | 0% | 9% | 34% | 0% | 0% | 0% | 0% | 11% | 47% | 0%
21 | COc1ccc(-c2oc3ncnc(N)c3c2-c2ccc(OC)cc2)cc1 [SB-589132] | 27% | 0% | 0% | 18% | 0% | 5% | 0% | 0% | 3% | 0% | 3% | 43% | 21% | 18% | 13% | 12% | 17% | 46% | 48% | 41%
